Test results published in PubChem BioAssay (NCATS).
“And” between values parts separate entries of the source, which are not always exact repeats. Equal entries are not always repeated. Inconclusive results are not listed. A call without a number means that no potency is given here. The source made the active and inactive calls. The call rests on the fitted dose curve; in most records, active means well fitted cell-killing curve with a large enough effect; inconclusive means small, poorly fitted or top-dose-only effect; inactive means flat fitted curve, though single readings scatter.

Assay: qHTS of pediatric cancer cell lines to identify multiple opportunities for drug repurposing: Primary screen for RD cells (AID 1347104); further: nearly all actives have a fitted effect of over 55% in size
Settings: RD rhabdomyosarcoma viability, CellTiter-Glo luminescence, 48 h; series mostly up to 46 µM
From the text: Drug repurposing or repositioning has been offered as a strategy for drug development in oncology programs. This approach has special potential for childhood cancers and other rare or orphan diseases, where the expected return on new drug development has been a disincentive to pharmaceuticals. […] In this project we exploit the poly-pharmacology of drugs to discover new indications via phenotypic screening of a panel of 19 well-characterized cell lines derived from solid tumors seen in children and adolescents. The goal is to identify approved drugs with previously unrecognized anticancer properties that has the potential to reveal new mechanisms and biological processes involved in carcinogenesis or drug resistance. We employed a titration-based paradigm (quantitative high-throughput screening or qHTS), where all compounds were tested at multiple concentrations for their effect on cell viability. Concentration-response curves (CRCs) were derived directly from the primary screen, and both potency and efficacy values were used to identify compounds with robust bioactivity profiles. We screened the NIH Chemical Genomics Center (NCGC) Pharmaceutical Collection (NPC) and Mechanism Interrogation Plate (MIPE) small molecule collections of approved and investigational compounds against these cell lines; and measured metabolically active cells after 48 hours of compound treatment as a proxy for cell viability. […] Assay Submitter: Nathalia J. Martinez, National Center for Advancing Translational Sciences, National Institutes of Health, Rockville, MD, USA; email: natalia.martinez@nih.gov Shen, M et al. Quantitative high-throughput phenotypic screening of pediatric cancer cell lines identifies multiple opportunities for drug repurposing. Oncotarget 2017 Dec 19;9(4):4758-4772. PMID 29435139.
The cells were obtained from University of North Carolina (UNC), Pediatric Preclinical Testing Program (PPT), and Coriell Institute (CI). qHTS cell viability assay: Cells were assayed in growth media at a density of 500-1,000 cells/well. Five microliters of cells were dispensed into 1,536-well, white, solid-bottom, TC-treated plates (Greiner Bio One) using a multidrop dispenser and incubated at 37 degrees C, 5% CO2, under a humidified atmosphere for 5 hours. Twenty-three nanoliters of compounds and controls (neutral control DMSO or positive control bortezomib at final concentration of 2.3 µM) were subsequently transferred by Kalypsys pintool. For primary screens, the MIPE collection was tested at 11-point dilutions (final concentrations range from 0.78 nM to 46 µM) and the NPC collection at 8-point dilutions (final concentrations range from 0.59 nM to 46 µM). Compounds tested in follow-up screens were assayed at 11-point dilutions. Cells were incubated for 48 hours, followed by addition of 3 µL of CellTiter-Glo (Promega). After a 15 min incubation at room temperature, samples were analyzed for luminescence intensity using a ViewLux High-throughput CCD imager equipped with clear filters.
Potency means the concentration at half of the fitted maximal effect.

| Compound | Potency |
| --- | --- |
| CCOCC(O)COc1ccc(NC(=O)CC[S+](C)C)cc1 (stereo not given) | inactive |
| O=C(O)C1CCCN(CCC=C(c2ccccc2)c2ccccc2)C1 (stereo not given) | inactive |
| O=C(O)c1cc(=O)[nH]c(=O)[nH]1 | inactive |
| S=P(N1CC1)(N1CC1)N1CC1 | inactive |
| NC(=O)N1c2ccccc2CC(=O)c2ccccc21 | inactive |
| CCOc1cc(N)c(Cl)cc1C(=O)NCC1CN(Cc2ccc(F)cc2)CCO1 (stereo not given) | inactive |
| COc1ncnc(NS(=O)(=O)c2ccc(N)cc2)c1OC | inactive |
| CC(C)NCC(O)c1ccc(NS(C)(=O)=O)cc1 (stereo not given) | inactive |
| CNS(=O)(=O)Cc1ccc2[nH]cc(CCN(C)C)c2c1 | inactive |
| CCC(=O)O[C@]1(C(=O)SCF)[C@H](C)C[C@H]2[C@@H]3C[C@H](F)C4=CC(=O)C=C[C@]4(C)[C@@]3(F)[C@@H](O)C[C@@]21C | inactive |
| CO[C@@H]1[C@@H](OC(N)=O)[C@@H](O)[C@H](Oc2ccc3c(O)c(NC(=O)c4ccc(O)c(CC=C(C)C)c4)c(=O)oc3c2C)OC1(C)C | inactive |
| CCn1cc(C(=O)O)c(=O)c2cc(F)c(N3CCNCC3)cc21 | inactive |
| O=C(O)CCn1c2c(c3ccccc31)C[C@H](NS(=O)(=O)c1ccc(F)cc1)CC2 | inactive |
| COc1cccc(N(C)C(=S)Oc2ccc3c(c2)CCCC3)n1 | inactive |
| CC[C@H](C)C(=O)O[C@H]1C[C@@H](C)C=C2C=C[C@H](C)[C@H](CC[C@@H]3C[C@@H](O)CC(=O)O3)[C@H]21 | inactive |
| COc1cc(NS(=O)(=O)c2ccc(N)cc2)nc(OC)n1 | inactive |
| COc1ccccc1OCC(O)COC(N)=O (stereo not given) | inactive |
| CCCc1cc(C(N)=S)ccn1 | inactive |
| CCOC(=O)[C@H](CCc1ccccc1)N[C@H]1CCc2ccccc2N(CC(=O)O)C1=O | 26.4 µM (active) |
| O[C@@H](CNC[C@H](O)[C@H]1CCc2cc(F)ccc2O1)[C@@H]1CCc2cc(F)ccc2O1 | 33.2 µM (active) |

| Compound | Potency |
| --- | --- |
| CN1CCCC(n2nc(Cc3ccc(Cl)cc3)c3ccccc3c2=O)CC1 (stereo not given) | 5.9 µM (active) |
| O=S(=O)(O)CCS | inactive |
| NC(=O)c1cccc(N)c1 | inactive |
| CCN(CC)CCn1c(=O)c(Cc2ccc(OC)cc2)nc2ccccc21 | inactive |
| CCC(=O)O[C@]1(C(=O)CCl)[C@@H](C)C[C@H]2[C@@H]3CCC4=CC(=O)C=C[C@]4(C)[C@@]3(F)[C@@H](O)C[C@@]21C | inactive |
| Nc1nc(N)nc(-c2cc(Cl)ccc2Cl)n1 | inactive |
| COc1ccc2c(c1)c(CC(=O)OCC(=O)O)c(C)n2C(=O)c1ccc(Cl)cc1 | inactive |
| COc1nc(N)nc2c1ncn2[C@@H]1O[C@H](CO)[C@@H](O)[C@@H]1O | inactive |
| COc1ccc2cc3[n+](cc2c1OC)CCc1cc2c(cc1-3)OCO2 | 10.5 µM (active) |
| Cn1nnc2c(C(N)=O)ncn2c1=O | inactive |
| Cc1onc(-c2ccccc2Cl)c1C(=O)N[C@@H]1C(=O)N2[C@@H]1SC(C)(C)[C@@H]2C(=O)O | inactive |
| CC(C)OC(=O)OCOP(=O)(CO[C@H](C)Cn1cnc2c(N)ncnc21)OCOC(=O)OC(C)C | inactive |
| CC(=O)CC(c1ccccc1)c1c(O)c2ccccc2oc1=O (stereo not given) | inactive |
| CNC(=O)c1cc(Oc2ccc(NC(=O)Nc3ccc(Cl)c(C(F)(F)F)c3)cc2)ccn1 | 18.7 µM (active) and 23.7 µM (active) |
| C[C@@H]1CN(c2c(F)c(N)c3c(=O)c(C(=O)O)cn(C4CC4)c3c2F)C[C@H](C)N1 | inactive |
| Nc1[nH]c(=O)ncc1F | inactive |
| CCOC(=O)c1ccc(C#Cc2ccc3c(c2)C(C)(C)CCS3)nc1 | inactive |
| CCOC(=O)c1ccc(OC(=O)CCCCCN=C(N)N)cc1 | inactive |
| NC(=O)c1cccnc1 | inactive |
| CCn1cc(C(=O)O)c(=O)c2cc(F)c(N3CCN(C)CC3)cc21 | inactive |
